# Bioassay records: PubChem BioAssay, National Center for Advancing Translational Sciences (NCATS)
# This is a sample that favours compounds with a hit; in the whole collection about 3.7% have one here.
# PLK1 PBD inh: qHTS for Inhibitors of PLK1-PDB (polo-like kinase 1 - polo-box domain): Primary Screen | Potency, µM, usual class: inhibitors | AID 720504, 2013 | hit rate 2.8% among 360,000 | Serine/threonine-protein kinase PLK1 (Homo sapiens), P53350 | Plk1 PBD binding of FITC phosphopeptide, fluorescence polarization; note: series mostly up to about 57 µM; nearly all actives have a fitted effect of over 65% in size
# WRN helicase inh: qHTS for Inhibitors of WRN Helicase | Bifunctional 3'-5' exonuclease/ATP-dependent helicase WRN (Homo sapiens), Q14191 | WRN helicase unwinding, fluorescent forked duplex, kinetic | Potency, µM (titrated, usually from 114 µM), most hits filed as inhibitors | hit rate 0.46% among 360,000 | AID 651768, 2012; note: nearly all actives have a fitted effect of over 55% in size
# Target sequence (Q14191 whole entry, looked up): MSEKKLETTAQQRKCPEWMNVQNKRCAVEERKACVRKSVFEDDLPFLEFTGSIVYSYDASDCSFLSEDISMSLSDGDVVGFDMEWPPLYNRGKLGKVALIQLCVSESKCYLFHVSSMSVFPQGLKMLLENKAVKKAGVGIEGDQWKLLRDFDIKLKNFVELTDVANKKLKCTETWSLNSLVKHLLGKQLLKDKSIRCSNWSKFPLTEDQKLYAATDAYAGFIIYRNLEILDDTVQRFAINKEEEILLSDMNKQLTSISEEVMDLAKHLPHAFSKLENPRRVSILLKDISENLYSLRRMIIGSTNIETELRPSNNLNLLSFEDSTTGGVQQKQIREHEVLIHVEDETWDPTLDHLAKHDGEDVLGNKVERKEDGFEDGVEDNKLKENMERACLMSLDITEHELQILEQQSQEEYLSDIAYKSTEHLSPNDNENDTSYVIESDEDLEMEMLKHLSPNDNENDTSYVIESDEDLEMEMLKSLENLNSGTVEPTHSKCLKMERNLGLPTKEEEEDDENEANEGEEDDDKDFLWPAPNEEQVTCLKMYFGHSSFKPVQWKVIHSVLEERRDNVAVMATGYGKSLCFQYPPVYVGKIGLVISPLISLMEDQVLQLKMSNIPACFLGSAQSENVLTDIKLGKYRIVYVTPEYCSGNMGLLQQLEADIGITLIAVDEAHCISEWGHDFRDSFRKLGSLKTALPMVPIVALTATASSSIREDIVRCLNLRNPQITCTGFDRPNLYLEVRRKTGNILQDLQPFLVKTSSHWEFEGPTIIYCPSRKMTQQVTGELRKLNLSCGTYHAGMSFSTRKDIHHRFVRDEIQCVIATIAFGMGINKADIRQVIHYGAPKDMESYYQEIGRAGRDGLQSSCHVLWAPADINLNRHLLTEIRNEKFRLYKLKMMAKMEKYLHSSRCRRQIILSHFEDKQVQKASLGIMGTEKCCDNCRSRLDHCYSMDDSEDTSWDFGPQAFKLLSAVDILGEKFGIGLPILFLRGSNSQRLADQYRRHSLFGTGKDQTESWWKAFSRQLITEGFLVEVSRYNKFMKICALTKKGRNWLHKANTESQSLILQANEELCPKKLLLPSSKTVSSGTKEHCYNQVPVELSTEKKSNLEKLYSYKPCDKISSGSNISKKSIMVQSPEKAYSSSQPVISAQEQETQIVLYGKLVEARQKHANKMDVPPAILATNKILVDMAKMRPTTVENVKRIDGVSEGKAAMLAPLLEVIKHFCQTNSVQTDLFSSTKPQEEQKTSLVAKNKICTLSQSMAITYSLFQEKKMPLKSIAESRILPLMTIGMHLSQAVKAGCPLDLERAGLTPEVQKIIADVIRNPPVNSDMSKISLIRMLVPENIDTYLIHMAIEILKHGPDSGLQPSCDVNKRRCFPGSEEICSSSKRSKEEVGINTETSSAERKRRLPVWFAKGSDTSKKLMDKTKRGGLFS
#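 WRN at 20 nM final was preincubated with compound for 15 min at room temperature; reaction started with 100 nM forked duplex oligonucleotide carrying fluorophore and quencher plus 2 mM ATP (final). Unwinding followed kinetically by red fluorescence (ex 525/em 598 nm).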
# TCR activator: Activators of T cell receptors: qHTS campaign. primary human leukocytes, anti-CD3, IL-2 HTRF, 48 h. Potency, µM (doses to about 9.22 µM), most hits filed as activators. 330,000 tested, under 10 active. AID 504894, 2011
#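 Human primary leukocytes + a-CD3 beads + cpd, 48 hr; IL-2 in supernatant by HTRF (ex 320nm / em 665nm). No co-stimulatory signal supplied.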
# FEN1 inh: qHTS Assay for the Inhibitors of Human Flap endonuclease 1 (FEN1); AID 588795, 2011; Potency, µM (titrated, usually from 114 µM), actives largely listed as inhibitors; Recombinant FEN1 flap cleavage, fluorescence, 15 min; hit rate 0.35% among 390,000; note: nearly all actives have a fitted effect of over 65% in size
#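 In this screen, 50 nM flap DNA substrate was added to 10 nM FEN1 pretreated with compound for 15 min at room temperature; cleavage was followed with reads at 0 and 15 min, and Hill fitting gave concentration–response parameters.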
# PI5P4K alpha inh: qHTS for Inhibitors of phosphatidylinositol 5-phosphate 4-kinase (PI5P4K); PI5P4Kalpha enzyme, ADP-Glo luminescence, 60 min; hits give low values; max response, %; hit rate 1.2% among 330,000; AID 652105, 2013; active = max response of -50% or lower; inconclusive = between -30% and -50%; inactive = -30% or higher; note: value at the top dose of about 77 µM
#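 ADP-Glo luminescence end-point read after a 60 min room-temperature kinase reaction of PI5P4Kalpha plus substrate, initiated with ATP at 5 microM final. Buffer: 0.038 M HEPES pH 7.4, EGTA, 0.1% CHAPS, 5% DMSO.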
# VDR inhibitor: Inhibitors of the vitamin D receptor (VDR): qHTS; Vitamin D3 receptor (Homo sapiens), P11473; VDR-SRC2-3 peptide fluorescence polarization, 2 h; Potency, µM, most hits filed as inhibitors; hit rate 0.93% among 400,000
#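 Inhibition of the VDR/SRC2-3 peptide interaction is quantified by fluorescence polarization. Compounds (23 nl, pintool) incubate with the reagents for 2 hours at ambient room temperature.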
# TbPYK inh: qHTS of Trypanosoma Brucei Inhibitors: Confirmatory Assay for Cherry-picked Compounds; shares compounds with PLK1 PBD inh; recombinant TbPYK, Kinase-Glo ATP luminescence; Potency, µM (highest dose often 76.9 µM), usual class: inhibitors; hit rate 67% among 890; note: nearly all actives have a fitted effect of over 70% in size
# TbPYK ADP-Glo: qHTS of Trypanosoma Brucei Inhibitors: Orthogonal Assay for Cherry-picked Compounds | hit rate 62% among 890 | shares compounds with PLK1 PBD inh | AID 720584, 2013 | recombinant TbPYK, ADP-Glo luminescence, 60 min | Potency, µM (series often up to 76.9 µM), actives largely listed as inhibitors; note: nearly all actives have a fitted effect of over 75% in size
# Hits are given with their value; n = inactive; u = inconclusive; x = no result shown; [ ] = another dose, or the depositor's remark. Unless noted, calls come from the whole dose curve; as a rule, active = well fitted curve in the direction sought with a large enough effect; inconclusive = small, poorly fitted or top-dose-only effect, or another doubt; inactive = no such curve, though single readings can be large; an effect the other way counts as inactive or inconclusive.
SMILES,PLK1 PBD inh,WRN helicase inh,TCR activator,FEN1 inh,PI5P4K alpha inh,VDR inhibitor,TbPYK inh,TbPYK ADP-Glo
CCCCN(C)CCNC(=O)c1ccc(Cn2c(=S)[nH]c3ccc(Br)cc3c2=O)cc1,u,n,n,n,n,n,20µM,12.6µM
COc1c(O)cc2c(c1O)[C@@H]1O[C@H](CO)[C@@H](O)[C@H](O)[C@H]1OC2=O,n,n,n,n,n,n,x,x
Cc1ccc(SCC(=O)Nc2cc(C)on2)cc1,u,n,n,n,n,n,x,x
Cn1c(=O)[nH]c(=O)c2c1nc(SCCN1CCCCC1)n2CCCc1ccccc1,2.4µM,n,n,n,n,35µM,3.5µM,4.5µM
Cn1c(N=Nc2ccc(N3CCOCC3)cc2)[n+](C)c2ccccc21,n,44.7µM,n,56.2µM,u,u,15.8µM,n
COc1cccc(N(C)C(=S)Oc2ccc3c(c2)CCCC3)n1,x,x,x,x,x,n,x,x
Cc1ccccc1N1C(=O)CC(Sc2nnc(-c3ccccc3)o2)C1=O (stereo unspecified),n,n,n,n,n,n,14µM,18µM
COc1ccccc1N1CSC2=C(C#N)C(c3ccc(SC)cc3)CC(=O)N2C1 (stereo unspecified),19µM,n,n,u,-83,22µM,2.5µM,2.2µM
Cc1cc(N2C(=O)C(O)=C(C(=O)c3cc4ccccc4o3)C2c2cccs2)no1 (stereo unspecified),u,n,n,u,n,n,x,x
O=C(O[C@H]1CN2CCC1CC2)N1CCc2ccccc2[C@@H]1c1ccccc1,x,x,x,x,x,n,x,x
Cn1c(=O)[nH]c(=O)c2c1nc(SCC(=O)O)n2Cc1ccccc1,n,n,n,n,u,n,u,u
CC1=C/C(=C(\c2cc(C)c(O)c(Br)c2)c2ccccc2S(=O)(=O)O)C=C(Br)C1=O,n,u,n,u,-77,n,13µM,n
Cc1c(Br)c(O)c(Br)c2sc(=O)oc12,27µM,n,n,u,-69,u,u,u
CC(=O)C[n+]1cccc(Br)c1,x,x,x,n,x,x,x,x
O=C1C=CC(=O)N1CCNc1ncc(C(F)(F)F)cc1Cl,2.7µM,n,n,u,n,22µM,1.3µM,4µM
CC(NC(=O)CSc1nc2sc3c(c2c(=O)n1-c1ccccc1)CCCC3)c1ccccc1 (stereo unspecified),n,n,n,n,x,n,x,x
CSc1ccc(C2CC(=O)Oc3c2c(=O)n(C)c2ccccc32)cc1 (stereo unspecified),x,x,x,n,x,n,x,x
COc1ccc2nc(N3CCCCC3)c(/C=C3\SC(=S)NC3=O)cc2c1,u,u,n,n,u,n,x,x
Cc1cc(O)c(-c2cc(O)c(C)cc2O)cc1O,4.7µM,n,n,u,-67,25µM,32µM,11µM
Cn1nc(-c2ccccc2F)c2cc(C(=O)NCc3cccc(Cl)c3)sc21,x,x,x,n,x,n,x,x
CCN(CC)c1ccc(N)cc1S(=O)(=O)Nc1ccccc1OC,3.4µM,u,n,n,u,40µM,7.9µM,11µM
CC/C(=C\c1ccc(C(=O)OC)cc1)c1cc(OC)cc2oc3ccccc3c12,x,x,x,n,x,x,x,x
Cc1ccc(/C=C2\C(=N)N3N=C(CC(=O)N4CCCCC4)SC3=NC2=O)cc1,u,n[11.6 µM],n,n,n,n,x,x
COc1ccc(OC)c(C2CC(=O)N3CN(c4ccccc4F)CSC3=C2C#N)c1 (stereo unspecified),u,n,n,u,-94,35µM,5µM,10µM
CN(C)c1oc(-c2ccccc2Cl)nc1C#N,n,n,n,n,n,n,x,x
COc1cc(/C=C2\C(=O)ON=C2c2ccccc2)cc(OC)c1OC,7.5µM,n,n,n,n,28µM,u,u
COc1ccc(OC)c(N=c2ssnc2Cl)c1,2.7µM,56µM,n,n,-64,u,16µM,14µM
CN(C)CCCOc1c2ccccc2n(Cc2ccccc2)[n+]1[O-],x,x,x,x,x,n,x,x
